{"source": "PubChem BioAssay AID2716", "about": "(Broad Institute, 2010)", "note": "The campaign covered roughly 320,000 compounds. About 3,300 (1%) were called active. Shown is part of a subset that was picked to be rich in actives. Values without a mark were called inactive.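 The calls were made as follows: active = every valid replicate shows activation above 250% relative to neutral control wells; inactive = the rest, any valid replicate at or below 250%.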"}
{"experiment": "yeast Mot1-301 growth rescue at high temperature, primary screen, SUMOylation pathway inhibitor project, S. cerevisiae, ATP luminescence, 38.5C (AID 2716);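 also: OY570 slx delta 5 strain wells were the positive control but not used for scaling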", "details": "S. cerevisiae Mot1-301 growth rescue, at 18.8 µM, stronger effect = higher value, percent above DMSO median, 100 means doubled"}
{"smiles": "COc1c(C)cc(C(=O)C2CCCN(S(=O)(=O)c3c(C)noc3C)C2)cc1C", "note": "(stereo unspecified)", "growth rescue": "-5.92%"}
{"smiles": "CCCCNC(=O)c1ccccc1NC(=O)C1=C(C)OCCS1", "growth rescue": "548% (active)"}
{"smiles": "CCOC(=O)c1ccc(NC(=S)N2CCN(c3ccccn3)CC2)cc1", "growth rescue": "4.51%"}
{"smiles": "COc1cc(NC(=O)C2=CC(c3ccc(C)cc3)=NS(=O)(=O)N2C)cc(OC)c1OC", "growth rescue": "18.9%"}
{"smiles": "O=C(Cc1ccccc1Cl)N1CCOCC1", "growth rescue": "9.61%"}
{"smiles": "Cn1c(NC(=O)c2ccccc2)nc2ccccc21", "growth rescue": "4%"}
{"smiles": "Cc1cc(C)c2c(Cn3ccnc3)cc(=O)oc2c1", "growth rescue": "620% (active)"}
{"smiles": "Cc1c(C(N)=O)sc2ncn(CCOc3ccccc3)c(=O)c12", "growth rescue": "-2.19%"}
{"smiles": "NC(=O)c1cc(S(=O)(=O)N2CCCC2)ccc1OCc1ccc(F)cc1", "growth rescue": "359% (active)"}
{"smiles": "Cc1ccc(S(=O)(=O)N(C)C)cc1NC(=O)COC(=O)C1COc2ccccc2O1", "note": "(stereo unspecified)", "growth rescue": "-1.18%"}
{"smiles": "O=C1CCC/C(=N\\NC(=O)NC2CCCCC2)C1", "growth rescue": "-14.5%"}
{"smiles": "COc1ccc(C(=O)COC(=O)Cn2cnc3c2c(=O)n(C)c(=O)n3C)c(OC)c1", "growth rescue": "-7.8%"}
{"smiles": "COc1cccc2cc(C(=O)N(C)C)c(=O)oc12", "growth rescue": "0.334%"}
{"smiles": "CCN1CCCC1CNC(=O)c1cc2c(=O)n(C)c3ccccc3c2n1C", "note": "(stereo unspecified)", "growth rescue": "-15.2%"}
{"smiles": "COc1cccc(NC(=O)c2nn(C34CC5CC(CC(C5)C3)C4)cc2[N+](=O)[O-])c1", "growth rescue": "384% (active)"}
{"smiles": "CC(C)NC(=O)Nc1cccc2c1O[C@@H](CN(C)S(=O)(=O)c1ccc(F)cc1)[C@@H](C)CN([C@H](C)CO)C2=O", "growth rescue": "-15.3%"}
{"smiles": "CCn1c(=N)c(C(=O)NCCCOC)cc2c(=O)n3cccc(C)c3nc21", "growth rescue": "327% (active)"}
{"smiles": "COc1cccc(CN(C)CC2CCCN(CCc3ccc(Cl)cc3)C2)c1OC", "note": "(stereo unspecified)", "growth rescue": "535% (active)"}
{"smiles": "O=C(NCC(=O)N(c1ccccc1)C(C(=O)NCC1CCCO1)c1ccccc1)c1cccs1", "note": "(stereo unspecified)", "growth rescue": "679% (active)"}
{"smiles": "COC(=O)C1C(=O)CC(C)(O)C(C(=O)OC)C1c1ccc2c(c1)OCO2", "note": "(stereo unspecified)", "growth rescue": "-11.2%"}
{"smiles": "CCn1c(SCC(=O)Nc2ccc(S(=O)(=O)Nc3onc(C)c3C)cc2)nnc1-c1ccccc1", "growth rescue": "8.66%"}
{"smiles": "Cc1csc(NC(=S)Nc2cccc(Cl)c2)n1", "growth rescue": "817% (active)"}
{"smiles": "COc1ccc(/C=N/NC(=O)Cn2cc(C(F)(F)F)ccc2=O)cc1", "growth rescue": "0.303%"}
{"smiles": "COc1cc(-c2nc(S(=O)(=O)c3ccc(Cl)cc3)c(N(C)C)o2)cc(OC)c1OC", "growth rescue": "9.48%"}
{"smiles": "O=C(Nc1cccc(F)c1)NC1CCCCCCC1", "growth rescue": "2.77%"}
{"smiles": "Cc1nnc(NC(=O)Cn2c(=O)sc3ccccc32)s1", "growth rescue": "0.0426%"}
{"smiles": "CC(=O)c1ccc(S(=O)(=O)N2CCC(Oc3ccc(-n4cnnn4)cc3)CC2)cc1", "growth rescue": "-5.14%"}
{"smiles": "Nc1c(N(CCCO)C(=O)C2CCCC2)c(=O)[nH]c(=O)n1Cc1ccccc1", "growth rescue": "103%"}
{"smiles": "CCC(CC)c1nnc(NC(=O)C2CCN(C(=O)c3ccco3)CC2)s1", "growth rescue": "-12.8%"}
{"smiles": "Cc1cccn2c(=O)c3cc(C(=O)NCCN4CCOCC4)c(=N)n(Cc4cccnc4)c3nc12", "growth rescue": "-5.56%"}
{"smiles": "Cc1nc2ccccc2n1C(=O)N1CCOCC1", "growth rescue": "-12.1%"}
{"smiles": "COc1ccc(OC)c(C(=O)NC(CC(N)=O)c2ccc(N3CCC(N4CCCCC4)CC3)c([N+](=O)[O-])c2)c1", "note": "(stereo unspecified)", "growth rescue": "-11.8%"}
{"smiles": "Cc1ccc(N(C(=O)c2ccc(CN3CCOCC3)o2)C(C(=O)NCCC(C)C)c2cccs2)c(C)c1", "note": "(stereo unspecified)", "growth rescue": "-1.16%"}
{"smiles": "O=C(c1cccc(F)c1)N1CCC(O)(c2cccnc2)CC1", "growth rescue": "16%"}
{"smiles": "CCOc1cc2[nH]c(=S)n(Cc3ccc(C(=O)N4CCN(C)CC4)cc3)c(=O)c2cc1OCC", "growth rescue": "-1.75%"}
{"smiles": "O=c1c2ccccc2nnn1CSc1nnnn1-c1ccccc1", "growth rescue": "0.362%"}
{"smiles": "CN(C(=O)COC(=O)Cc1ccccc1[N+](=O)[O-])C1CCS(=O)(=O)C1", "note": "(stereo unspecified)", "growth rescue": "-6.84%"}
{"smiles": "Cc1ccc2nc(NC(=O)CSc3nc(=O)n(CCCN(C)C)c4c3CCC4)sc2c1", "growth rescue": "-6.26%"}
{"smiles": "CCS(=O)(=O)N1CCCC(C(=O)NCCCN(C)Cc2ccccc2)C1", "note": "(stereo unspecified)", "growth rescue": "2.83%"}
{"smiles": "CCOc1ccc(CCNC(=O)COC(=O)CCS(=O)(=O)c2ccc(C)cc2)cc1OCC", "growth rescue": "-6.14%"}
{"smiles": "CN1CCN(C(=O)C2C3C=CC(C3)C2C(=O)O)CC1", "note": "(stereo unspecified)", "growth rescue": "0.946%"}
{"smiles": "COc1ccc(CNCCCO)cc1OC", "growth rescue": "-14.2%"}
{"smiles": "Cc1cccc(OCC(=O)NCCNC(=O)c2cccnc2)c1", "growth rescue": "220%"}
{"smiles": "CCN(CC)CCNCc1ccc(OCc2ccc(Cl)nc2)c(OC)c1", "growth rescue": "-8.12%"}
{"smiles": "C[C@H](CO)N1C[C@H](C)[C@H](CN(C)CC2CC2)Oc2ccc(NC(=O)CCN3CCOCC3)cc2C1=O", "growth rescue": "-13.9%"}
{"smiles": "O=C(NCCN1CCOCC1)/C(=C/c1ccc(F)cc1)NC(=O)c1ccccc1", "growth rescue": "93.9%"}
